According to PubChem BioAssay:
Activity calls are given as the source filed them.

Legend:
[1] = small molecules captured by biotinylated probe aFSTL3 – biochemical, small-molecule microarray, fluorescence 635/667, stem cell growth factor project, primary screen (AID 1064); conditions: higher = more signal;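 note: measures binding of the biotinylated anti-FSTL3 antibody to printed compounds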
[2] = binders from COS7 lysate, DM2A8 probe, primary screen, torsin A project, cell lysate, small-molecule microarray, fluorescence 635/667 (AID 1065); conditions: higher = more signal, COS7 lysate expressing mutant human TOR1A
[3] = small molecules captured by biotinylated probe aFGF2 – biochemical, small-molecule microarray, fluorescence 635/667, stem cell growth factor project, primary screen (AID 1067); conditions: higher = more signal;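 note: measures binding of biotinylated aFGF2 protein to printed compounds on slides; z-score merges feature fluorescence and signal-to-noise across triplicate slides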
[4] = small molecules captured by biotinylated probe aFGF10 – biochemical, small-molecule microarray, fluorescence 635/667, stem cell growth factor project, primary screen (AID 1071); conditions: higher = more signal;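 note: score merges 667 nm spot intensity and signal to noise from triplicate slides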
[5] = biological target: Neurogenic locus notch homolog protein 2 (Homo sapiens) (UniProt Q04721); test: small molecules binding Notch2 protein – biochemical, small-molecule microarray, 635 nm fluorescence, stem cell growth factors, primary screen (AID 1073); conditions: higher = more signal
[6] = biological target: Pro-neuregulin-1, membrane-bound isoform (Homo sapiens) (UniProt Q02297); test: small molecules binding neuregulin-1 protein – biochemical, small-molecule microarray, fluorescence 635/667, psychiatric disease protein project, primary screen (AID 1075); conditions: NRG1 binding, 635 nm fluorescence, higher = more signal;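 note: score combines 667 nm spot fluorescence with signal to noise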
[7] = system: Neuregulin-1 EGF-like domain; test: small molecules binding NRG1 EGF domain – biochemical, small-molecule microarray, 635 nm fluorescence, primary screen (AID 1081); conditions: higher = more signal;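 note: binding of the protein to compounds printed on small-molecule microarray slides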
[8] = FRG1 expression reporter modulators in myotubes – cell-based, C2C12 myotubes, firefly/Renilla luciferase, luminescence, FRG1 inhibition for FSHD, primary screen (AID 1084); conditions: FRG1 promoter luciferase, higher = more signal, called active from +8 up or from −8 down
[9] = small molecules captured by biotinylated probe aFST – biochemical, small-molecule microarray, fluorescence 635/667, stem cell growth factor project, primary screen (AID 1086); conditions: higher = more signal;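 note: score merges 667 nm fluorescence with signal-to-noise of each printed compound spot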
[10] = binders of probe aHhip on microarray, primary screen, stem cell growth factor project, biochemical, small-molecule microarray, fluorescence 635/667 (AID 1087); conditions: higher = more signal;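 note: score merges spot fluorescence at 667nm with spot signal to noise ratio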
[11] = system: PRMT1 (protein arginine N-methyltransferase 1); test: small molecules binding arginine methyltransferase PRMT1 – biochemical, small-molecule microarray, 635 nm fluorescence, primary screen (AID 1088); conditions: higher = more signal;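 note: binding of Prmt1 protein to compounds spotted on small-molecule microarray slides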
[12] = growth effects on S. cerevisiae YJM789 – YJM789 clinical isolate, OD600, 24 h, basal, primary screen (AID 1089); conditions: higher = more signal, called active from +8 up or from −8 down;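 note: growth of clinical yeast isolate S. cerevisiae YJM 789 seeded 1000 cells per well; test concentration not given here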
[13] = S. pombe growth modifiers, basal conditions – strain 972, OD600, 24 h, no modulator, primary screen (AID 1090);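 note: basal condition with compound alone and no growth modifier present; test concentration not given here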; conditions: S. pombe 972 growth, higher = more signal, called active from +8 up or from −8 down
[14] = budding yeast growth modifiers under rapamycin – strain BY4716, OD600, 96 h, primary screen (AID 1091); note: test concentration not given here; conditions: S. cerevisiae BY4716 + rapamycin, higher = more signal, called active from +8 up or from −8 down
[15] = biological target: Torsin-1A-interacting protein 2 (Homo sapiens) (UniProt Q8NFQ8); test: small molecules binding lysate-expressed LULL1 – cell lysate, human LULL1 lysate, 635/667 nm fluorescence, primary screen (AID 1092); conditions: small-molecule microarray, hLULL1 lysate binding, 635 nm fluorescence; higher = more signal;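 note: probe is lysate of COS7 cells overexpressing human LULL1; score merges per-feature 667 nm fluorescence with signal-to-noise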
[16] = optical density change of DRC41 E. coli – strain DRC41, OD650, 24 h, E. coli filamentation project, primary screen (AID 1093);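 note: MC1000 strain lacking acrAB efflux and sulA so SOS filamentation is blocked; test concentration not given here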; conditions: E. coli DRC41 growth, higher = more signal, called active from +8 up or from −8 down
[17] = probe aLefty2 binding to arrayed compounds – biochemical, biotinylated probe, 635/667 nm fluorescence, primary screen (AID 1094); conditions: small-molecule microarray, higher = more signal;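 note: score merges spot fluorescence near 667 nm with spot signal-to-noise ratio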
[18] = system: Noggin (protein binding on small-molecule microarray); test: small molecules binding Noggin protein – biochemical, 635/667 nm fluorescence, primary screen (AID 1095); conditions: 635 nm fluorescence, higher = more signal;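 note: score merges 667 nm feature fluorescence with signal to noise over triplicate slides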
[19] = biological target: Neurogenic locus notch homolog protein 3 (Homo sapiens) (UniProt Q9UM47); test: small molecules binding NOTCH3 protein – biochemical, 635/667 nm fluorescence, primary screen (AID 1096); conditions: small-molecule microarray, 635 nm fluorescence, higher = more signal
[20] = probe aEGFR binding to arrayed compounds – biochemical, biotinylated probe, 635/667 nm fluorescence, primary screen (AID 1097); conditions: small-molecule microarray, higher = more signal;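 note: probe is a biotinylated anti-EGFR antibody binding compounds printed on slides; score combines fluorescence near 667 nm and signal to noise of each spot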

Sequence of Neurogenic locus notch homolog protein 2 (Homo sapiens) (Q04721 whole entry, looked up, canonical isoform): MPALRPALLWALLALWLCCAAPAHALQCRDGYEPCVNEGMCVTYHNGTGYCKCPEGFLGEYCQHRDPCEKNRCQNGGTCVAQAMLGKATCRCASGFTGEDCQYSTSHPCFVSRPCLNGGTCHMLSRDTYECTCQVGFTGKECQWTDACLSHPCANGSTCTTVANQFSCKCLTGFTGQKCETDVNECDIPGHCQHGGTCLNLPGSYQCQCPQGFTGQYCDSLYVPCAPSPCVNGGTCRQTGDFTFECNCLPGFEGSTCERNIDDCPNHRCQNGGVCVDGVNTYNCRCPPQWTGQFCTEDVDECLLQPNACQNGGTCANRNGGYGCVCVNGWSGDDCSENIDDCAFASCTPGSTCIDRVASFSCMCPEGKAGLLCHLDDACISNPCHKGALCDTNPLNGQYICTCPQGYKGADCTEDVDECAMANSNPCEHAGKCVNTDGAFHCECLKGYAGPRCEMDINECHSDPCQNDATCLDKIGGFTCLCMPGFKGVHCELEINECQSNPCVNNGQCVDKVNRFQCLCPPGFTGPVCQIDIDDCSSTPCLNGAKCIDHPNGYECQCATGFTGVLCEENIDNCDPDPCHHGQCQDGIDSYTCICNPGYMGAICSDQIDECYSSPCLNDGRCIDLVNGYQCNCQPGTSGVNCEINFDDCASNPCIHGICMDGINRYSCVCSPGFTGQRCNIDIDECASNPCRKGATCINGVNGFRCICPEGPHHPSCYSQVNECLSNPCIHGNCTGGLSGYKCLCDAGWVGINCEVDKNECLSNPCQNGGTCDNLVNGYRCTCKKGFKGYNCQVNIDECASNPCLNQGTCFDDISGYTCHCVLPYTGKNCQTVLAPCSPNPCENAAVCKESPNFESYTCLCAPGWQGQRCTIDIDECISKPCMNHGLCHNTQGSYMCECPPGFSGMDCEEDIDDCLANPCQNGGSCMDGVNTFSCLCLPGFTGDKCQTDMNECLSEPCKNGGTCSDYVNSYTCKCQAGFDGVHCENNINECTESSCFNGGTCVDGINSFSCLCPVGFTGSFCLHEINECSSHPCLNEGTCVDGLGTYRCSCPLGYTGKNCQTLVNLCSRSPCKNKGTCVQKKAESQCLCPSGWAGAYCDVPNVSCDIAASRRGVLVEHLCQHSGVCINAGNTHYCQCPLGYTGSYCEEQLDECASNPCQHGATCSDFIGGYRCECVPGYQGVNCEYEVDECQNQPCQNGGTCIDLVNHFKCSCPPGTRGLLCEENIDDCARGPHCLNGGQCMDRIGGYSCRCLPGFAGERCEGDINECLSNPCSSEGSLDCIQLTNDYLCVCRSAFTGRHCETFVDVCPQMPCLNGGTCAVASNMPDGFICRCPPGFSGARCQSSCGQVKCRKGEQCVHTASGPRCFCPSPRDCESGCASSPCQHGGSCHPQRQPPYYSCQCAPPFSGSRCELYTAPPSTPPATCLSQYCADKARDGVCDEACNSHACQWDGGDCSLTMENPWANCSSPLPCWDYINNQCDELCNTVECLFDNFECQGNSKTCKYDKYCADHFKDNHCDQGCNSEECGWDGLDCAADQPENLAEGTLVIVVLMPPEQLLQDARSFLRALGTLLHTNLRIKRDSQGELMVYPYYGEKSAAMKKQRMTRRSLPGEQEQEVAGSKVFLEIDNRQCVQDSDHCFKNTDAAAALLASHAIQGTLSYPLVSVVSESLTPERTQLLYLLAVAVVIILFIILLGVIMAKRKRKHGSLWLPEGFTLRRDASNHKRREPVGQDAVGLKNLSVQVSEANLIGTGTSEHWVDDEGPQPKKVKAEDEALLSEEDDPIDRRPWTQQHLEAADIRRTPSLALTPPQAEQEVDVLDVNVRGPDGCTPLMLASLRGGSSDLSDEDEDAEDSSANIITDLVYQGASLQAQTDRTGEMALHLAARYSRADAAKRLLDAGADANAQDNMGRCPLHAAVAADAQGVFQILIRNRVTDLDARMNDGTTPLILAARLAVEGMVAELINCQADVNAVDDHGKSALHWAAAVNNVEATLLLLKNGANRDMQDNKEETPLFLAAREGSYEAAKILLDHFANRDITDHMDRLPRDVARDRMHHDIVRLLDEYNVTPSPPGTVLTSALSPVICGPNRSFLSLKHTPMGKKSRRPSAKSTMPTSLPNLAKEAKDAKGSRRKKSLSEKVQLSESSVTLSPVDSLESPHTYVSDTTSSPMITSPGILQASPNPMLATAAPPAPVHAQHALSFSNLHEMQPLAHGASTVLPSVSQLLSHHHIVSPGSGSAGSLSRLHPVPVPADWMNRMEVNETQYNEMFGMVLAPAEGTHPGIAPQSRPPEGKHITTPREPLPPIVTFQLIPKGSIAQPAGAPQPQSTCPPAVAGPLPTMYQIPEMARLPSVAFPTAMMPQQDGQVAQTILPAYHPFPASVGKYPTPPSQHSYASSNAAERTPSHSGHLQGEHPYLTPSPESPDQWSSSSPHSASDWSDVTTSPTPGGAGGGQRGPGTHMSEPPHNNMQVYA
Sequence of Torsin-1A-interacting protein 2 (Homo sapiens) (Q8NFQ8 whole entry, looked up): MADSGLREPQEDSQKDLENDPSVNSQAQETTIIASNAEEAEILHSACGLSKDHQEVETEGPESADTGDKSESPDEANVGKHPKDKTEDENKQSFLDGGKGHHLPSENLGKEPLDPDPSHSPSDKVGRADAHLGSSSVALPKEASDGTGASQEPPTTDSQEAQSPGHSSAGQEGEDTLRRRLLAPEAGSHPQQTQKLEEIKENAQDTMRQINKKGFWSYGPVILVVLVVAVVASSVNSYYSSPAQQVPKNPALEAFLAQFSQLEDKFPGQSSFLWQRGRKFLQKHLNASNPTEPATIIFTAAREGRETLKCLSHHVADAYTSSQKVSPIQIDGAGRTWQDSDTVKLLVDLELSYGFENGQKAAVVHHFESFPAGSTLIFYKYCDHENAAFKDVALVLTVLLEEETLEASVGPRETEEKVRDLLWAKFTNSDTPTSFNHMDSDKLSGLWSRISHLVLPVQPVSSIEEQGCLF
Sequence of Pro-neuregulin-1, membrane-bound isoform (Homo sapiens) (Q02297 whole entry, looked up, the tested form may be a part, canonical isoform): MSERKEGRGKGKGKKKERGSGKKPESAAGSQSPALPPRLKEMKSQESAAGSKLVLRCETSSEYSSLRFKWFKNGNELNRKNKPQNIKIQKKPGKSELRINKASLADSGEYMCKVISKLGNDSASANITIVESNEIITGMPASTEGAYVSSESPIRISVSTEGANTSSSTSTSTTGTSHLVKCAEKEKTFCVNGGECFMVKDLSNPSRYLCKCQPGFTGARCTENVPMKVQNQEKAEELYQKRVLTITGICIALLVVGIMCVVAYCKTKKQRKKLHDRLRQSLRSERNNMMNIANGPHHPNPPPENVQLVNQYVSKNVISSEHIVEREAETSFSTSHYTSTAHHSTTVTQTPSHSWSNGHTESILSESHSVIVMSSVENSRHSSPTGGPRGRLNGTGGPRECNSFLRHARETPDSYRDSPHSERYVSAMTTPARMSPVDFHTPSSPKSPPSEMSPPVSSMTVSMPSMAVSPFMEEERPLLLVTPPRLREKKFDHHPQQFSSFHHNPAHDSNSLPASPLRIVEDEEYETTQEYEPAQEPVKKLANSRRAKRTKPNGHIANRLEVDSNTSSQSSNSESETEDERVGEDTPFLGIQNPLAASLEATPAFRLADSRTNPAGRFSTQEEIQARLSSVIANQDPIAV

C=CC(COC(C)=O)NS(=O)(=O)c1ccc(Br)cc1 (stereo not given)
composite z-score [1]: -0.647 | composite z-score [2]: 0.58 | composite z-score [3]: -0.105 | composite z-score [4]: 0.366 | composite z-score [5]: 0.363 | composite z-score [6]: 0.0456 | composite z-score [7]: 0.583 | z-score [8]: -0.747 (inactive) | composite z-score [9]: 0.0296 | composite z-score [10]: 0.174 | composite z-score [11]: 0.1 | z-score [12]: -0.141 (inactive) | z-score [13]: -0.467 (inactive) | z-score [14]: -0.9 (inactive) | composite z-score [15]: 0.185 | z-score [16]: -0.975 (inactive) | composite z-score [17]: 0.0216 | composite z-score [18]: 0.598 | composite z-score [19]: 0.604 | composite z-score [20]: 0.0749

[N-]=[N+]=NCc1ccccc1C[C@]1(C(=O)O)N=C(c2ccc(OCCCO)cc2)O[C@H]1c1ccccc1
composite z-score [1]: 0.32 | composite z-score [2]: 0.474 | composite z-score [3]: -0.0184 | composite z-score [4]: 0.39 | composite z-score [5]: 0.0892 | composite z-score [6]: 1.09 | composite z-score [7]: 0.976 | z-score [8]: -2.33 (inactive) | composite z-score [9]: 0.219 | composite z-score [10]: -0.261 | composite z-score [11]: 1.01 | z-score [12]: -0.143 (inactive) | z-score [13]: -0.305 (inactive) | z-score [14]: -1.36 (inactive) | composite z-score [15]: 1.86 | z-score [16]: 0.279 (inactive) | composite z-score [17]: -0.0221 | composite z-score [18]: -0.985 | composite z-score [19]: 0.204 | composite z-score [20]: -0.232

COc1ccc(CCNC(=O)[C@@]2(c3ccc([N+](=O)[O-])cc3)CC(=O)N(CC34CC5CC(CC(C5)C3)C4)[C@@H]2c2ccc(CO)cc2)cc1
composite z-score [1]: 0.281 | composite z-score [2]: 0.441 | composite z-score [3]: -0.0039 | composite z-score [4]: 0.268 | composite z-score [5]: 1.14 | composite z-score [6]: 1.22 | composite z-score [7]: 1.15 | z-score [8]: -0.0918 (inactive) | composite z-score [9]: 0.298 | composite z-score [10]: 0.0848 | composite z-score [11]: 1.37 | z-score [12]: 0.719 (inactive) | z-score [13]: -0.063 (inactive) | z-score [14]: 6.65 (inactive) | composite z-score [15]: 2.11 | z-score [16]: -0.108 (inactive) | composite z-score [17]: 0.257 | composite z-score [18]: 0.71 | composite z-score [19]: 1.16 | composite z-score [20]: 0.544

C=CCC(OC(C)=O)[C@@H]1[C@@H](N(Cc2cccc3ccccc23)C(=O)c2cccc3ccccc23)c2cc(OCCCO)ccc2N1C(=O)c1ccc2ccccc2n1 (stereo not given in full)
composite z-score [1]: -0.218 | composite z-score [2]: 0.215 | composite z-score [3]: 0.0083 | composite z-score [4]: 0.281 | composite z-score [5]: -0.0258 | composite z-score [6]: -0.0137 | composite z-score [7]: -0.444 | z-score [8]: -2.01 (inactive) | composite z-score [9]: 0.0846 | composite z-score [10]: 0.0826 | composite z-score [11]: 0.346 | z-score [12]: -1.03 (inactive) | z-score [13]: 0.626 (inactive) | z-score [14]: -0.964 (inactive) | composite z-score [15]: 0.681 | z-score [16]: -0.764 (inactive) | composite z-score [17]: -0.0102 | composite z-score [18]: 0.282 | composite z-score [19]: -0.0176 | composite z-score [20]: -0.0549

CCOC(=O)C1=CC[C@@H](c2ccccc2)N(S(=O)(=O)c2ccc(C)cc2)[C@H]1C(=O)OCC
composite z-score [1]: 0.138 | composite z-score [2]: -0.0127 | composite z-score [3]: 0.338 | composite z-score [4]: 0.641 | composite z-score [5]: 1.25 | composite z-score [6]: -0.196 | composite z-score [7]: 1.03 | z-score [8]: -2.4 (inactive) | composite z-score [9]: 0.603 | composite z-score [10]: -0.108 | composite z-score [11]: 0.334 | z-score [12]: 0.19 (inactive) | z-score [13]: 0.572 (inactive) | z-score [14]: 1.94 (inactive) | composite z-score [15]: 1.14 | z-score [16]: 0.157 (inactive) | composite z-score [17]: 0.415 | composite z-score [18]: 0.0818 | composite z-score [19]: 0.0539 | composite z-score [20]: 0.202

COC(=O)[C@@]1(Cc2ccc(OC)cc2)[C@H]2c3cc(C(=O)N4CCCC4)n(CCc4c[nH]c5cc(F)ccc45)c3C[C@H]2CN1C(=O)c1ccccc1
composite z-score [1]: 0.785 | composite z-score [2]: 0.209 | composite z-score [3]: 0.0181 | composite z-score [4]: 0.71 | composite z-score [5]: 1.76 | composite z-score [6]: 2.12 | composite z-score [7]: 1.18 | z-score [8]: -0.87 (inactive) | composite z-score [9]: 2.35 | composite z-score [10]: 0.28 | composite z-score [11]: 1.09 | z-score [12]: 0.548 (inactive) | z-score [13]: 1.2 (inactive) | z-score [14]: 1.75 (inactive) | composite z-score [15]: 3.54 | z-score [16]: 0.332 (inactive) | composite z-score [17]: 0.776 | composite z-score [18]: 0.103 | composite z-score [19]: 1.08 | composite z-score [20]: 0.103

COCCOC(=O)N1C(=O)[C@@]2(c3ccccc31)[C@H](C(=O)NC[C@H](O)c1ccccc1)[C@H]1C(=O)O[C@H](c3ccccc3)[C@H](c3ccccc3)N1[C@@H]2c1ccc(OCCO)cc1
composite z-score [1]: -0.242 | composite z-score [2]: 0.591 | composite z-score [3]: -0.113 | composite z-score [4]: 0.36 | composite z-score [5]: 1.38 | composite z-score [6]: 0.977 | composite z-score [7]: 1.08 | z-score [8]: -0.31 (inactive) | composite z-score [9]: 0.53 | composite z-score [10]: 0.0283 | composite z-score [11]: 1.54 | z-score [12]: 1.98 (inactive) | z-score [13]: 1.64 (inactive) | z-score [14]: 6.18 (inactive) | composite z-score [15]: 2.85 | z-score [16]: 1.77 (inactive) | composite z-score [17]: -0.066 | composite z-score [18]: 1.81 | composite z-score [19]: 1.04 | composite z-score [20]: -0.023

O=C/C=C/c1ccc(Cl)cc1
composite z-score [1]: -0.0244 | composite z-score [2]: -0.385 | composite z-score [3]: 0.0086 | composite z-score [4]: 0.439 | composite z-score [5]: -0.885 | composite z-score [6]: -0.476 | composite z-score [7]: 0.651 | z-score [8]: -0.678 (inactive) | composite z-score [9]: -0.493 | composite z-score [10]: -0.282 | composite z-score [11]: -1.24 | z-score [12]: -10.4 (active) | z-score [13]: -20.1 (active) | z-score [14]: -2.49 (inactive) | composite z-score [15]: -1.2 | z-score [16]: -0.767 (inactive) | composite z-score [17]: -0.134 | composite z-score [18]: -0.968 | composite z-score [19]: -1.09 | composite z-score [20]: -0.113

O=C1OCC=C[C@H]2OC34C=CCN(c5ccc6ccccc6c5)C(=O)[C@H]3N(CCCO)C(=O)[C@@H]4[C@@H]12 (stereo not given in full)
composite z-score [1]: 0.714 | composite z-score [2]: -2.17 | composite z-score [3]: -0.102 | composite z-score [4]: -0.657 | composite z-score [5]: -0.894 | composite z-score [6]: -0.0772 | composite z-score [7]: 1.59 | z-score [8]: 0.389 (inactive) | composite z-score [9]: -0.234 | composite z-score [10]: 0.0515 | composite z-score [11]: -0.3 | z-score [12]: 0.0281 (inactive) | z-score [13]: -0.318 (inactive) | z-score [14]: 0.0596 (inactive) | composite z-score [15]: -0.309 | z-score [16]: 0.993 (inactive) | composite z-score [17]: 0.0061 | composite z-score [18]: 0.0654 | composite z-score [19]: 0.0404 | composite z-score [20]: -0.186

C=CC[C@@]1(C(=O)N2CCOCC2)N=C(c2ccc(OCCCO)cc2)O[C@@H]1c1ccccc1N=[N+]=[N-]
composite z-score [1]: 0.529 | composite z-score [2]: 0.985 | composite z-score [3]: -0.0073 | composite z-score [4]: 0.853 | composite z-score [5]: 1.53 | composite z-score [6]: 1.44 | composite z-score [7]: 1.19 | z-score [8]: -0.469 (inactive) | composite z-score [9]: 0.993 | composite z-score [10]: 0.21 | composite z-score [11]: 1.54 | z-score [12]: -1.27 (inactive) | z-score [13]: -1.02 (inactive) | z-score [14]: 0.811 (inactive) | composite z-score [15]: 3.41 | z-score [16]: 0.639 (inactive) | composite z-score [17]: 0.362 | composite z-score [18]: 0.998 | composite z-score [19]: 1.13 | composite z-score [20]: 0.353
